Assay outcomes from PubChem BioAssay.
This is one part of a sample in which hits are shown more often than they occur.
GIRK2 activ: activators of human GIRK2 potassium channels | HEK293-GIRK2 thallium flux, Thallos fluorescence, MPD | calls only for hits at 25 µM | 0.05% of 63,000 active | AID 1259325; call rule not given here
Target sequence (P48051 whole entry, looked up): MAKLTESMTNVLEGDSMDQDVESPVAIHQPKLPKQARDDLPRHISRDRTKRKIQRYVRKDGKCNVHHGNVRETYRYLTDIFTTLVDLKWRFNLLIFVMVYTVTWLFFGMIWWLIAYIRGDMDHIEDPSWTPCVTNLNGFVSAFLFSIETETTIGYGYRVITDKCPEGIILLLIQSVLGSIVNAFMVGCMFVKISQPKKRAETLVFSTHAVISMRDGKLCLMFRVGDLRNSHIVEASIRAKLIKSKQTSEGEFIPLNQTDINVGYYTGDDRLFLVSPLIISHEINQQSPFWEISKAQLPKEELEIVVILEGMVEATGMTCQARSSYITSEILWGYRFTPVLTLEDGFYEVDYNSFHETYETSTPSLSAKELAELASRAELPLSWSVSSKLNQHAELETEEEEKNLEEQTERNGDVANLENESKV
Active calls of the source: *.

Cc1cc(C)c2c(n1)sc1c(N)ncnc12 was read as GIRK2 activ inactive.
For COc1ccc(CCNC(=O)CSc2nnc(C)c3cnn(-c4ccc(C)cc4)c23)cc1OC the results were GIRK2 activ inactive.
For CCCCOC(=O)c1ccc(Nc2c(C(=O)N3CCOCC3)cnc3nc(C)ccc23)cc1 the results were GIRK2 activ inactive.
`Cc1ccc(OCC(O)CN2CCN(CCO)CC2)cc1` (centres undefined) gave GIRK2 activ inactive.
For O=C(CCc1ccccc1)Nc1nnc(-c2ccsc2)o1 the results were GIRK2 activ inactive.
For Cc1ccccc1-n1nnc(C(=O)Nc2nccs2)c1-c1ccncc1 the results were GIRK2 activ inactive.
For COc1cccc(-n2nnc(C(=O)NCc3ccc(C(C)C)cc3)c2-c2ccncc2)c1 the results were GIRK2 activ inactive.
Screening COC(=O)N1CCc2ccc(Br)cc2C1C(=O)Nc1nccs1 (centres undefined) returned GIRK2 activ active.
For CCOc1ccccc1NC(=O)Cn1c2ccc(C)cc2c2ncn(Cc3nc(CC)no3)c(=O)c21 the results were GIRK2 activ inactive.
For CCCOC(=O)Nc1ccc(I)cc1C the results were GIRK2 activ inactive.
Screening O=C(Nc1cccc(C(F)(F)F)c1)C1CCN(c2ccc(-n3cccn3)nn2)CC1 returned GIRK2 activ inactive.
Cc1noc(C)c1CC(=O)N1CC(c2nc(-c3ccccc3)no2)C1 was read as GIRK2 activ inactive.
`O=C(CCc1ccccc1)NCCNc1cc(Nc2ccccn2)ncn1` gave GIRK2 activ inactive.
`COc1ccccc1-n1nnc(C(=O)Nc2nc(C)cs2)c1-c1ccccn1` gave GIRK2 activ active.
CCOC(=O)N1CCC(NC(=O)Cn2ccc3ccccc32)CC1 was read as GIRK2 activ inactive.
For COC(=O)CSc1nc2c(c(=O)[nH]c(=O)n2C)n1CC(C)C the results were GIRK2 activ inactive.
For O=c1c2scc(-c3cccc(Cl)c3)c2ncn1Cc1cc(=O)n2ccccc2n1 the results were GIRK2 activ inactive.
`O=C(NCC1(O)CCOc2ccccc21)Nc1ccccc1` (centres undefined) gave GIRK2 activ inactive.
COc1ccc(S(=O)(=O)N2CCN(c3cc(Cl)ccc3Cl)CC2)cc1 was read as GIRK2 activ inactive.
For O=C(CSc1nnc(N2CCN(C(=O)Cc3c[nH]c4ccccc34)CC2)s1)Nc1ccccc1 the results were GIRK2 activ inactive.
